Screens from PubChem BioAssay.
Most compounds without a hit are left out; they make up all but 18% or so of the library.
RORgamma inh: blocks mouse ROR gamma transcriptional activity; Drosophila S2 Gal4-RORgamma UAS-luciferase reporter, 20 h; P51450; 310,000 compounds, 5.4% hits; Potency, µM (titrated, usually from 53.6 µM), for inactives: at the top dose activity change, negative = inhibition, most hits filed as inhibitors; also: potency is read from the fitted curve at half-maximal effect; nearly all actives have a fitted effect of over 60% in size
Target sequence (P51450 whole entry, looked up, the tested form may be a part): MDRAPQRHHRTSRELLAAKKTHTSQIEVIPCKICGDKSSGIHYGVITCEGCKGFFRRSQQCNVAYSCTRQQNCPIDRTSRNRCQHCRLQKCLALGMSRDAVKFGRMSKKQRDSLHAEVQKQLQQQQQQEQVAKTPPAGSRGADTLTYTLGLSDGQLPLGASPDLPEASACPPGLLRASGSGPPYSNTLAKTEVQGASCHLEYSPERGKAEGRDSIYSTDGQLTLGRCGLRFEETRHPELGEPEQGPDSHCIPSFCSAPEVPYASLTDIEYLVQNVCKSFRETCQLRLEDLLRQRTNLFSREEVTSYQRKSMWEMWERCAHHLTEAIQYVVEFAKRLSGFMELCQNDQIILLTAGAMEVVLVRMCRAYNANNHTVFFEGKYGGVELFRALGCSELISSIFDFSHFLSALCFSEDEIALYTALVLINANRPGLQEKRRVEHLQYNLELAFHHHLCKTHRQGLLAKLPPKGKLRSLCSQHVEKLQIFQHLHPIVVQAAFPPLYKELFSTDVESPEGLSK
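ROR gamma transcriptional activity was tracked as Gal4-UAS luciferase output in stably transfected Drosophila Schneider cells, with compound added 1 hr before 700 uM copper sulfate induction and a 20 hr ambient-temperature incubation.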
LDHA block: blocks human lactate dehydrogenase A; P00338; purified LDHA, NADH/diaphorase-resazurin fluorescence; hits give low values; activity change, % (values are at about 110 or 230 µM); 480,000 compounds, 0.15% hits; in the data active = activity change below about -30%; inconclusive = mostly about -25% to -30%;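 also: plate controls were DMSO wells for no effect and wells without enzyme for full effect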
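Resorufin fluorescence (ex540/em590), read at 0 and 20 min after diaphorase/resazurin addition, reports the NADH left after a 5 min room-temperature reaction of 2 nM human LDH5 with 0.06 mM NADH and 0.2 mM pyruvate.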
TDP1 cell CPT: growth inhibition of DT40 Tdp1-/-;hTDP1 cells with camptothecin (screen for TDP1 inhibitors); chicken DT40 Tdp1-/-;hTDP1 cells + 20 nM CPT, ATP luminescence, 48 h; Potency, µM (titrated, usually from 46.2 µM), for inactives: at the highest dose activity change, negative = growth inhibition, actives largely listed as inhibitors; 420,000 compounds, 12% hits; also: potency is read from the fitted curve at half-maximal effect; nearly all actives have a fitted effect of over 55% in size
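Chicken DT40 Tdp1-/- cells stably complemented with human TDP1 were seeded at 400 cells/well in medium containing 20 nM camptothecin, exposed to pin-transferred compounds, and grown at 37 °C for at least 48 hr. Viability was read as ATP luminescence.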
DT40 TDP1 no CPT: qHTS for Inhibitors of human tyrosyl-DNA phosphodiesterase 1 (TDP1): qHTS in cells in absence of CPT; 420,000 compounds, 15% hits; DT40 Tdp1-/- hTDP1 cells, no CPT, ATP luminescence, 48 h; Potency, µM (highest dose often 46.2 µM), for inactives: top-dose activity change, negative = growth inhibition, actives largely listed as inhibitors; also: potency is read from the fitted curve at half-maximal effect; nearly all actives have a fitted effect of over 55% in size
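Chicken DT40 Tdp1-/- cells stably complemented with human TDP1 were seeded at 400 cells/well with DMSO in place of 20 nM camptothecin. After compound pinning, cells grew at least 48 hr at 37 °C; viability read by CellTiter-Glo luminescence.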
VP16 counter: Gal4-VP16 reporter inhibition counter-screen; Drosophila S2 Gal4-VP16 UAS-luciferase, luminescence, 20 h; 310,000 compounds, 3.5% hits; Potency, µM (series often up to 53.6 µM), without a hit: top-dose activity, negative = inhibition, hits mostly inhibitors;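 also: Gal4-VP16 expression switched on by copper sulfate through the metallothionein promoter; potency is read from the fitted curve at half-maximal effect; nearly all actives have a fitted effect of over 50% in size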
IL1B secr inh: blocks inflammasome-driven IL-1 beta release; THP-1 LPS/ATP IL-1B secretion, AlphaLISA, 16 h; hits give low values; activity change, % at 57.5 µM; 360,000 compounds, 4.7% hits; AID 743279; in the data active = activity change below about -50%; inconclusive = mostly about -30% to -49%
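THP-1 cells pretreated 1 hr with compounds (up to 57.5 uM final), then stimulated with LPS (250 ng/mL final) plus ATP (1.25 mM final); secreted IL-1B measured by AlphaLISA after 16 hr, decreased signal indicating inhibition.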
Starred values were filed as active, the others as inactive; ? = inconclusive; . = not tested or not shown; ! = a repeat was not active. Unless noted, calls follow the shape of the dose curve; as a rule, active = well fitted curve in the direction sought with a large enough effect; inconclusive = small, poorly fitted or top-dose-only effect, or another doubt; inactive = no such curve, though single readings can be large; an effect the other way counts as inactive or inconclusive. Unless noted, % is scaled to controls: 0 for no effect and ±100 for the full control effect.

SMILES	RORgamma inh	LDHA block	TDP1 cell CPT	DT40 TDP1 no CPT	VP16 counter	IL1B secr inh
COc1ccc(Cl)cc1NC(=O)N1CCN(c2ccc(=O)n(-c3ccc(C)c(C)c3)n2)CC1	.	10.3	.	.	.	.
CCN(C(=O)c1cc(-c2ccccc2)c(N2CCOCC2)s1)C1CCS(=O)(=O)C1 (configuration not stated)	.	15.8	.	.	.	.
COc1ccc(C(=O)Oc2cccc(OC(=O)c3ccc(OC)cc3)c2)cc1	.	3.3	.	.	.	.
Cc1ccc(CNC(=O)Nc2c(NC3CCCC3)c3ccccc3oc2=O)cc1	.	-7.3	.	.	.	.
COc1ccc(-c2nc3c(c(SC(C)C(=O)Nc4ccccc4OC)n2)COC(C)(C)C3)cc1 (configuration not stated)	.	2.1	.	.	.	.
CN(C(=O)COC(=O)c1ccc(Cl)nc1)C1CCS(=O)(=O)C1 (configuration not stated)	22.8%	2.6	-3.9%	-12.6%	-7.7%	-12.8
Cc1ccc2nc(-c3ccsc3)c(Nc3ccccc3C)n2c1	.	-1.1	6.51µM*	7.31µM*	.	.
COc1ccccc1-c1nc2c(c(SCC(=O)N3CCCCC3)n1)Cc1c(CO)cnc(C)c1O2	1.3%	-0.3	9.2µM*	6.51µM*	-13.5%	-4.3
CC(Oc1ccccc1)C(=O)OCc1nc2ccsc2c(=O)[nH]1 (configuration not stated)	.	-6.9	.	.	.	.
CCOc1ccc(NC(=O)CN(C)C(=O)c2c(C)nn(Cc3ccccc3Cl)c2C)cc1OCC	.	-0.3	-19.5%	-1.1%	.	-25.8
Cc1ccc(/C(N)=N/OC(=O)N2c3ccccc3Sc3ccccc32)cc1	.	3.1	?	20.6µM*	.	-5.3
O=C(OCc1ccc(F)cc1)c1cc(S(=O)(=O)N2CCCCC2)ccc1N1CCOCC1	.	-4.0	29.1µM*	11.6µM*	.	-5.1
CCN1CCC(N(Cc2cccc(OC)c2)C(=O)Nc2cccc(C)c2C)CC1	.	-7.0	?	23.1µM*	.	.
CCCc1cc(=O)oc2cc(C)cc(O)c12	37.8%	-1.1	?	18.4µM*	-11.6%	-19.6
Nc1nc(-c2ccccc2)cc(-c2ccccc2O)n1	?	-7.8	?	?	2.4%	-60.7*
O=C1c2ccccc2C(=O)C1c1nccc2ccccc12	?	-7.7	10.3µM*	11.6µM*	?	22.4
Cc1cc(=O)oc2cc(OCC(=O)N3c4ccccc4CC3C)ccc12 (configuration not stated)	?	-10.6	4.11µM*	2.31µM*	-16.6%	42.3
CCN(CC)c1nc2c(S(=O)(=O)c3ccc(C(C)C)cc3)nnn2c2ccsc12	.	-7.0	.	.	.	.
Cc1ccc(NC(=O)c2ccc(=O)n(CCOc3ccccc3)n2)cc1F	.	4.3	.	.	.	.
COc1ccccc1N1CCN(S(=O)(=O)c2c(C)sc3ncn(CC(=O)N(C)c4ccc(Cl)cc4)c(=O)c23)CC1	.	-4.4	18.4µM*	16.4µM*	.	.
CCOc1cc(/C=C2\C(=O)ON=C2c2ccccc2)ccc1OC	9.5%	-60.9*	23.1µM*	18.4µM*	-20.2%	-94.0*
Cc1ccc2oc(=O)c(/C=C(\O)c3ccccc3)nc2c1	?	2.3	-1.4%	-22.1%	?	14.1
Cc1ccccc1OC1C(=O)N(CC2CCCO2)C1c1ccc2c(c1)OCO2 (configuration not stated)	?	0.4	14.6µM*	13µM*	?	0.6
O=C(/C(=C/O)N=Nc1ccccc1)c1ccc(Cl)cc1	-91.1%	-3.3	?	?	?	-101.7*
CN(C(=O)c1cc2c(s1)-c1ccccc1S(=O)(=O)C2)c1ccccc1	12.3%	4.1	11.6µM*	23.1µM*	23.5%	7.2
SMILES	RORgamma inh	LDHA block	TDP1 cell CPT	DT40 TDP1 no CPT	VP16 counter	IL1B secr inh
CCCCCCCC(=O)CC[C@@H]1[C@@H](C/C=C\CCCC(=O)OC(C)C)[C@@H](O)C[C@H]1O	.	.	7.5µM*	7.5µM*	.	.
COC(=O)C1=C(C)OC(N)=C(C#N)C1c1ccc(C(=O)OC)cc1 (configuration not stated)	.	19.9	.	.	.	.
COc1ccc2nc(N/C(N)=N/C(=S)Nc3ccc(C)c(C)c3)nc(C)c2c1	0.794µM*	.	.	.	?	.
COc1ccc(C(=O)NCC(c2ccc(N(C)C)cc2)N2CCCC2)c(OC)c1 (configuration not stated)	.	0.8	?	13µM*	.	.
COc1cccc(Nc2nc(C(N)CCc3ccccc3)cs2)n1 (configuration not stated)	.	-3.3	18.4µM*	?	.	-87.0*
CCCC(C)NC(=O)c1ccc2c(c1)NC(=O)CS2 (configuration not stated)	.	-7.4	.	.	.	.
COC(=O)c1ccc2c(c1)N(Cc1ccc(Cl)cc1)C(=O)c1ccccc1S2(=O)=O	.	12.1	.	.	.	.
CCN1CCN(c2ccc(NC(=O)c3ccc(S(=O)(=O)NCc4ccco4)cc3)cc2)CC1	.	-4.7	.	.	.	.
COc1ccc(C(=O)NCC2COc3ccccc3O2)cc1OC (configuration not stated)	.	-4.0	.	.	.	.
CC(C)C(=O)NC1(C(F)(F)F)N=C(c2ccccc2)N(CCc2ccccc2)C1=O (configuration not stated)	.	5.6	.	.	.	.
O=C(CCCc1nc2ccccc2s1)N1CCN(c2ccccc2)CC1	0.3%	-7.5	-28.3%	?	3.98µM*	34.3
Cc1ccc(S(=O)(=O)N2CCOC23CCN(C(=O)c2ccc(Cl)cc2Cl)CC3)cc1	32.0%	-2.5	?	20.6µM*	0.4%	?
COc1ccc(C(=O)c2c(C)c3ccccc3n2CC(O)CNC(C)C)cc1 (configuration not stated)	7.94µM*	-0.7	?	23.1µM*	20µM*	?
COc1cccc(N2C(=O)C(CC(=O)Nc3ccc(F)cc3)N(C3CCCCC3)C2=O)c1 (configuration not stated)	-1.3%	-7.0	-5.2%	-15.2%	15.3%	3.7
Cc1cccc(NC(=O)CN2C(=O)C3(SCC(=O)N3c3ccccc3)c3ccccc32)c1 (configuration not stated)	.	-8.2	23.1µM*	?	.	.
